The campaign covered roughly 39,000 compounds. About 3,300 (8.5%) were called active. For the sample, actives were picked, then their nearest neighbours and some compounds at random.

This experiment deals with HepG2. Kind of experiment: cytotoxicity call (relative viability < 0.9). The settings on record: 10 µM.
Take `COc1ccc(S(=O)(=O)N(C)C[C@@H]2OCCCC[C@@H](C)Oc3ccc(NC(=O)Nc4ccc(C(F)(F)F)cc4)cc3C(=O)N([C@H](C)CO)C[C@@H]2C)cc1`: the cytotoxicity call is “inactive”.
The result for `C[C@H](CO)N1C[C@H](C)[C@H](CN(C)C(=O)CCC(F)(F)F)OCCCC[C@H](C)Oc2ccc(NC(=O)Cc3ccccc3)cc2C1=O` reads “inactive”.
The result for `O=C(O)c1cc(=O)cc[nH]1` reads “inactive”; that for `C[C@@H]1CN([C@H](C)CO)C(=O)c2cc(NC(=O)Nc3ccc4c(c3)OCO4)ccc2O[C@H]1CN(C)Cc1ccc(-c2ccccc2)cc1`, “active”.
Turning to `CC(C)(C)NC(=O)[C@@H]1C[C@@H]2CCCC[C@@H]2CN1C[C@@H](O)[C@H](Cc1ccccc1)NC(=O)[C@H](CC(N)=O)NC(=O)c1ccc2ccccc2n1`, the cytotoxicity call was “inactive”.
The result for `CCN(CC)Cc1ccc(Nc2ccnc3cc(Cl)ccc23)cc1O.Cl.Cl` reads “active”; that for `C[C@H](CO)N1C[C@H](C)[C@H](CN(C)Cc2ccc(Oc3ccccc3)cc2)Oc2ccc(NC(=O)Nc3ccc(F)cc3)cc2CC1=O`, “active”.
As to `CNCc1cnc(NC)nc1`, the cytotoxicity call was “inactive”.
In the case of `COCc1cc(C)nc2n[nH]c(N)c12`, the cytotoxicity call was “active”.
As for `C[C@H](CO)N1C[C@H](C)[C@@H](CN(C)S(=O)(=O)c2cccs2)Oc2ccc(NC(=O)Cn3cnnn3)cc2CC1=O`, the cytotoxicity call is “inactive”.
As to `C[C@H](CO)N1C[C@H](C)[C@H](CN(C)C(=O)CN(C)C)Oc2cc(-c3ccc(C#N)cc3)ccc2S1(=O)=O`, the cytotoxicity call is “inactive”.
Take `COc1ccc(S(=O)(=O)N(C)C[C@@H]2OCCCC[C@@H](C)Oc3ccc(NC(=O)C4CCCCC4)cc3C(=O)N([C@H](C)CO)C[C@H]2C)cc1`: the cytotoxicity call was “active”.
`C[C@H]1CN([C@@H](C)CO)C(=O)c2cc(NC(=O)NC3CCCCC3)ccc2O[C@@H]1CN(C)Cc1ccc(-c2ccccc2)cc1`: the cytotoxicity call is “active”.
As for `C[C@H]1[C@H]2[C@H](Cc3ccccc3)NC(=O)[C@]23C(=O)N[C@H](Cc2ccccc2)C(=O)N2CCC[C@H]2C(=O)NC/C=C\C/C=C/[C@@H]3[C@@H]2O[C@]12C`, the cytotoxicity call was “inactive”.
To `COc1ccc(S(=O)(=O)N(C)C[C@H]2OCCCC[C@@H](C)Oc3ccc(NS(=O)(=O)c4cn(C)cn4)cc3C(=O)N([C@@H](C)CO)C[C@@H]2C)cc1` belongs “inactive”; to `C[C@@H]1CCCCO[C@@H](CN(C)Cc2ccncc2)[C@@H](C)CN([C@H](C)CO)C(=O)c2cc(NS(C)(=O)=O)ccc2O1`, “inactive”.
To `C[C@@H]1CN([C@@H](C)CO)C(=O)c2cc(NC(=O)Nc3ccc4c(c3)OCO4)ccc2O[C@@H](C)CCCCO[C@@H]1CN(C)Cc1ccncc1` belongs “inactive”; to `CO[C@@H]1CN(C)C(=O)c2cc(NC(=O)C3CC3)ccc2OC[C@H](C)N(C(=O)C2CCOCC2)C[C@@H]1C`, “inactive”; to `C=CC[C@@H](CC(=O)N(CCO)Cc1ccccc1)C(=O)N[C@@H](COC(=O)[C@H](CC=C)Cc1ccc(F)cc1)Cc1c[nH]c2ccccc12`, “active”.
To `Cc1nnc(SCC2=C(C(=O)O)N3C(=O)[C@@H](N)[C@H]3SC2)s1` belongs “inactive”; to `C[C@@H]1CN([C@H](C)CO)C(=O)c2cccc(NC(=O)CCCCCC(=O)Nc3ccccc3N)c2O[C@H]1CN(C)Cc1ccc(-c2ccccc2)cc1`, “inactive”; to `C[C@@H]1O[C@H](O[C@H]2[C@H](OC(=O)[C@]34CCC(C)(C)C[C@@H]3C3=CC[C@@H]5[C@@]6(C)CC[C@H](O[C@@H]7O[C@@H](C)[C@H](O[C@@H]8OC[C@@H](O)[C@H](O)[C@H]8O)[C@@H](O)[C@H]7O)C(C)(C)[C@@H]6CC[C@@]5(C)[C@]3(C)C[C@@H]4O)OC[C@H](O)[C@H]2O)[C@H](O)[C@H](O)[C@H]1O[C@@H]1O[C@H](CO)[C@@H](O)[C@H](O)[C@H]1O`, “inactive”.
Consider `C[C@H]1CN([C@@H](C)CO)C(=O)c2cccc(NC(=O)CCCCCC(=O)Nc3ccccc3N)c2O[C@@H]1CN(C)Cc1ccc(Cl)c(Cl)c1`, for which the cytotoxicity call was “active”.
In the case of `CCNC(=O)C=Cc1cccc(Br)c1`, the cytotoxicity call is “active”.
Consider `C[C@@H]1CN([C@@H](C)CO)S(=O)(=O)c2ccc(-c3ccc(C(=O)N(C)C)cc3)cc2O[C@H]1CN(C)C(=O)C1CCC1`, for which the cytotoxicity call was “inactive”.
With `COc1ccc(S(=O)(=O)Nc2ccc3c(c2)C(=O)N([C@H](C)CO)C[C@@H](C)[C@H](CN(C)C(=O)Nc2ccc(F)cc2)OCCCC[C@@H](C)O3)cc1`, the cytotoxicity call is “inactive”.
The result for `Cc1noc(C)c1NC(=O)N(C)C[C@@H]1Oc2c(NC(=O)C3CCOCC3)cccc2C(=O)N([C@H](C)CO)C[C@@H]1C` reads “inactive”.
To `COc1c(-c2ccccc2)oc2c(ccc3ccoc32)c1=O` belongs “inactive”.
As for `COc1ccc([Si](C)(C)[C@H]2[C@H](CCn3cc([C@H](O)c4ccccc4)nn3)O[C@@]3(C(=O)N(Cc4cccc(N5CCC5=O)c4)c4ccccc43)[C@@H]2C)cc1`, the cytotoxicity call was “inactive”.
Regarding `COc1ccc(CN(C)C[C@H]2Oc3c(NS(=O)(=O)c4cn(C)cn4)cccc3C(=O)N([C@H](C)CO)C[C@@H]2C)cc1`, the cytotoxicity call was “inactive”.
`COc1ccc(S(=O)(=O)N(C)C[C@@H]2OCCCC[C@@H](C)Oc3ccc(NC(=O)Nc4ccc(F)cc4)cc3C(=O)N([C@@H](C)CO)C[C@H]2C)cc1`: the cytotoxicity call is “inactive”.
`O=C1O[C@H](c2ccccc2)[C@H](c2ccccc2)N2[C@H]1[C@@H](C(=O)O)[C@]1(C(=O)Nc3ccc(C#CC4=CCCCC4)cc31)[C@H]2c1ccc(O)cc1`: the cytotoxicity call is “inactive”.
As for `O=C(c1cccc2ccccc12)N(C1CCCC1)C1CCCC1`, the cytotoxicity call is “inactive”.
Turning to `C[C@H](CO)N1C[C@H](C)[C@H](CN(C)S(=O)(=O)c2cccs2)OCCCC[C@H](C)Oc2ccc(NC(=O)Nc3ccc(F)cc3)cc2C1=O`, the cytotoxicity call was “inactive”.
For the compound `C[C@H]1CN([C@@H](C)CO)C(=O)c2cccc(NC(=O)Nc3ccc4c(c3)OCO4)c2O[C@@H]1CN(C)Cc1ccc(Cl)c(Cl)c1`, the cytotoxicity call is “inactive”.
`COc1ccc(S(=O)(=O)Nc2ccc3c(c2)C(=O)N([C@@H](C)CO)C[C@@H](C)[C@@H](CN(C)C(=O)Nc2cccc4ccccc24)OCCCC[C@@H](C)O3)cc1`: the cytotoxicity call was “inactive”.
For `C[C@H]1CN([C@@H](C)CO)C(=O)Cc2cc(NC(=O)Cc3cn(C)c4ccccc34)ccc2O[C@H]1CN(C)Cc1ccc(Cl)c(Cl)c1`, the cytotoxicity call was “inactive”.
To `Cc1cc(O)cc(C)c1Cl` [listing 1 of 2 here] belongs “inactive”.
For the compound `C[C@@H]1CN([C@@H](C)CO)C(=O)c2cc(NS(=O)(=O)c3ccc(F)cc3)ccc2O[C@@H](C)CCCCO[C@H]1CN(C)C(=O)Nc1ccccc1`, the cytotoxicity call was “inactive”.
As for `Br.Cc1ccc(Sc2ccccc2N2CCNCC2)c(C)c1`, the cytotoxicity call was “active”.
As to `C[C@]1(C(=O)NCC(F)(F)F)c2ccccc2C(=O)N(Cc2cc(C(F)(F)F)cc(C(F)(F)F)c2)[C@H]1c1ccc(CO)cc1`, the cytotoxicity call was “inactive”.
`NC(=O)NC(=O)C[C@H]1Nc2ccccc2NC1=O`: the cytotoxicity call is “inactive”.
Take `Cc1ccc(S(=O)(=O)Nc2ccc3c(c2)C(=O)N([C@H](C)CO)C[C@@H](C)[C@H](CN(C)S(=O)(=O)c2ccc(F)cc2)OCCCC[C@@H](C)O3)cc1`: the cytotoxicity call was “inactive”.
For `CCOC(=O)CN1CCN(C=O)CC1`, the cytotoxicity call is “active”.
For `C[C@H](O)C#Cc1ccc2c(c1)O[C@H](CN(C)C(=O)Cc1ccccn1)[C@@H](C)CN([C@H](C)CO)S2(=O)=O`, the cytotoxicity call was “inactive”.
With `Cc1cc(O)cc(C)c1Cl` [listing 2 of 2 here], the cytotoxicity call was “active”.
For `CNC(=O)c1ccc(Nc2ncc(C(F)(F)F)c(NCc3nccnc3N(C)S(C)(=O)=O)n2)cc1`, the cytotoxicity call is “active”.
In the case of `Cc1cc(C(=O)NCc2cc3n(n2)CCN(S(C)(=O)=O)C3)nc(C)n1`, the cytotoxicity call was “inactive”.
For the compound `C[C@@H]1CCCCO[C@@H](CN(C)Cc2ccc3c(c2)OCO3)[C@H](C)CN([C@H](C)CO)C(=O)c2cc(NS(=O)(=O)c3cccs3)ccc2O1`, the cytotoxicity call was “inactive”.
On to `CC(C)(C)CC(C)(C)c1cc(Cc2cc(C(C)(C)CC(C)(C)C)cc(-n3nc4ccccc4n3)c2O)c(O)c(-n2nc3ccccc3n2)c1` [listing 2 of 2 here], for which the cytotoxicity call is “inactive”.
For the compound `C[C@@H]1CCCCO[C@@H](CN(C)C)[C@H](C)CN([C@H](C)CO)C(=O)c2cc(NC(=O)CCCCCC(=O)Nc3ccccc3N)ccc2O1`, the cytotoxicity call is “inactive”.
For the compound `COc1ccc(S(=O)(=O)N(C)C[C@@H]2Oc3ncc(C#Cc4ccc(OC)c(OC)c4)cc3C(=O)N([C@H](C)CO)C[C@@H]2C)cc1`, the cytotoxicity call is “active”.
In the case of `Cc1ccc(S(=O)(=O)N(C)C[C@@H]2Oc3ccc(NC(=O)C4CC4)cc3C(=O)N([C@H](C)CO)C[C@@H]2C)cc1`, the cytotoxicity call is “inactive”.
Take `COc1ccc(NC(=O)N(C)C[C@H]2Oc3ccc(NC(=O)C4CC4)cc3CC(=O)N([C@H](C)CO)C[C@@H]2C)cc1`: the cytotoxicity call was “inactive”.
As for `C[C@H](CO)N1C[C@H](C)[C@@H](CN(C)Cc2ccc(Cl)c(Cl)c2)Oc2ccc(NC(=O)Cn3cnnn3)cc2C1=O`, the cytotoxicity call is “inactive”.
The result for `C[C@@H]1CN([C@@H](C)CO)C(=O)c2cc(NS(=O)(=O)c3ccc(Cl)cc3)ccc2O[C@@H](C)CCCCO[C@@H]1CN(C)C(=O)NC1CCCCC1` reads “inactive”.
As for `C[C@H](CO)N1C[C@H](C)[C@@H](CN(C)C(=O)Nc2ccc(C(F)(F)F)cc2)Oc2ccc(NC(=O)Nc3ccc(F)cc3)cc2C1=O`, the cytotoxicity call is “active”.
The result for `CC(C)(C)CC(C)(C)c1cc(Cc2cc(C(C)(C)CC(C)(C)C)cc(-n3nc4ccccc4n3)c2O)c(O)c(-n2nc3ccccc3n2)c1` [listing 1 of 2 here] reads “inactive”.
With `C[C@@H]1CN([C@H](C)CO)C(=O)c2cc(N(C)C)ccc2O[C@@H](C)CCCCO[C@@H]1CN(C)S(C)(=O)=O`, the cytotoxicity call is “inactive”.
For `C[C@H]1CN([C@@H](C)CO)C(=O)Cc2cc(NC(=O)CCC(F)(F)F)ccc2O[C@H]1CN(C)Cc1ccc(Oc2ccccc2)cc1`, the cytotoxicity call was “inactive”.
As to `C[C@@H]1CCCCO[C@@H](CN(C)C(=O)Nc2cccc3ccccc23)[C@H](C)CN([C@@H](C)CO)C(=O)c2cc(NS(=O)(=O)c3cn(C)cn3)ccc2O1`, the cytotoxicity call was “inactive”.
In the case of `C[C@@H]1CN([C@H](C)CO)C(=O)c2c(c3ccccc3n2C)-c2ccccc2CO[C@@H]1CN(C)S(=O)(=O)c1cn(C)cn1`, the cytotoxicity call is “inactive”.
`C[C@H](CO)N1C[C@H](C)[C@@H](CN(C)C(=O)Nc2ccccc2)OCCCC[C@H](C)Oc2ccc(NC(=O)Nc3ccc(C(F)(F)F)cc3)cc2C1=O`: the cytotoxicity call was “inactive”.
`C[C@@H]1CN([C@H](C)CO)C(=O)Cc2cc(NC(=O)CCC(F)(F)F)ccc2O[C@H]1CN(C)Cc1ccc(-c2ccccc2)cc1`: the cytotoxicity call was “active”.
As for `Cc1ccc(S(=O)(=O)N2CCO[C@@H]2CNC(=O)C(=O)NCc2ccccn2)cc1`, the cytotoxicity call is “inactive”.
As for `C[C@@H]1CCCCO[C@@H](CN(C)Cc2ccc3c(c2)OCO3)[C@@H](C)CN([C@H](C)CO)C(=O)c2cc(NC(=O)Nc3ccccc3)ccc2O1`, the cytotoxicity call is “inactive”.
In the case of `O=C(NC[C@@H](O)CO)[C@]1(CCS(=O)(=O)c2ccccc2)N=C(c2ccc(OCCCO)cc2)O[C@@H]1c1ccccc1`, the cytotoxicity call is “inactive”.
To `C[C@H]1CCCCO[C@@H](CN(C)C(=O)c2ccncc2)[C@@H](C)CN([C@@H](C)CO)C(=O)c2cc(NS(=O)(=O)c3ccc(Cl)cc3)ccc2O1` belongs “inactive”.
On to `C[C@@H]1CN([C@H](C)CO)C(=O)c2cccc(NS(C)(=O)=O)c2O[C@H]1CN(C)C(=O)Nc1ccc(F)cc1`, for which the cytotoxicity call was “inactive”.
The result for `C[C@@H]1CN([C@@H](C)CO)C(=O)c2cc(NC(=O)Nc3ccc4c(c3)OCO4)ccc2O[C@@H](C)CCCCO[C@@H]1CN(C)S(=O)(=O)c1ccccc1` reads “inactive”; that for `C[C@@H]1CN([C@@H](C)CO)C(=O)c2cc(NS(=O)(=O)c3cn(C)cn3)ccc2O[C@@H](C)CCCCO[C@@H]1CN(C)C(=O)Nc1cccc2ccccc12`, “active”.
With `C[C@H]1CCCCO[C@H](CN(C)S(=O)(=O)c2cn(C)cn2)[C@@H](C)CN([C@@H](C)CO)C(=O)c2cc(NS(C)(=O)=O)ccc2O1`, the cytotoxicity call was “inactive”.
`C[C@@H]1CN([C@H](C)CO)C(=O)c2cc(NS(C)(=O)=O)ccc2O[C@@H]1CN(C)Cc1ccc(C(=O)Nc2ccccc2N)cc1`: the cytotoxicity call is “inactive”.
The result for `C[C@H]1CN([C@@H](C)CO)C(=O)c2cc(NC(=O)NC3CCCCC3)ccc2O[C@H]1CN(C)C(=O)Nc1cccc2ccccc12` reads “active”.

(Values after the antibiotic and cytotoxicity screens of Wong et al. (2023).)
